# The panel holds about 83,000 compounds, 20% with a hit somewhere; the sample as a whole holds those more often.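 How to read the values: 0–100, growth inhibition (40 = 60% inhibited); 0, no net growth; -100 to 0, cell death (-40 = 40% of starting cells died; -100 = all dead).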 The source made the active and inactive calls. The calls were made as follows: active = growth percent below 10; inactive = the rest.
# How the values were obtained:
# Assay in all cases: NCI-60 one-dose screen, 48 h (100 = growth as untreated, 0 = no growth, -100 = all killed)
# Conditions in all cases: 10 µM unless noted
# [1] = tested on: SK-MEL-2 melanoma
# [2] = tested on: EKVX NSCLC
# [3] = tested on: SN12C renal
# [4] = tested on: UO-31 renal
# [5] = tested on: TK-10 renal
# [6] = tested on: ACHN renal
# [7] = tested on: CAKI-1 renal
# [8] = tested on: A498 renal
# [9] = tested on: RPMI-8226 leukemia
# [10] = tested on: OVCAR-8 ovarian
# [11] = tested on: OVCAR-5 ovarian
# [12] = tested on: OVCAR-4 ovarian
# [13] = tested on: SK-OV-3 ovarian
# [14] = tested on: IGROV1 ovarian
# [15] = tested on: OVCAR-3 ovarian
# [16] = tested on: NCI/ADR-RES ovarian
# [17] = tested on: HS 578T breast
# [18] = tested on: CCRF-CEM leukemia
# [19] = tested on: MOLT-4 leukemia
# [20] = tested on: SR leukemia
Structure (SMILES),growth [1],growth [2],growth [3],growth [4],growth [5],growth [6],growth [7],growth [8],growth [9],growth [10],growth [11],growth [12],growth [13],growth [14],growth [15],growth [16],growth [17],growth [18],growth [19],growth [20]
Cc1c(C(N)=O)sc2c1c(=O)n(Cc1ccccc1)c1nnc(Nc3ccccc3)n21,103% (inactive),94.1% (inactive),99.2% (inactive),67.9% (inactive),113% (inactive),96.4% (inactive),82% (inactive),110% (inactive),148% (inactive),89.2% (inactive),104% (inactive),117% (inactive),99.1% (inactive),104% (inactive),115% (inactive),103% (inactive),–,–,–,–
Clc1ccc(-c2nc3ccccc3s2)cc1Cl,94.8% (inactive),85.3% (inactive),92.3% (inactive),72.3% (inactive),81.5% (inactive),93.3% (inactive),83.9% (inactive),77% (inactive),104% (inactive),98.9% (inactive),103% (inactive),81.3% (inactive),108% (inactive),75% (inactive),92.7% (inactive),98.1% (inactive),104% (inactive),–,–,–
COc1ccc(OC)c(/C=C2\Oc3cc(OCCCN4CCCC4)ccc3C2=O)c1,104% (inactive),80.4% (inactive),76.2% (inactive),56.7% (inactive),99.8% (inactive),78.2% (inactive),82% (inactive),–,77.7% (inactive),78.1% (inactive),82.1% (inactive),86.7% (inactive),110% (inactive),84.2% (inactive),91% (inactive),–,80.8% (inactive),50.8% (inactive),54.8% (inactive),-22.8% (active)
Cc1[nH]c2ccc(F)cc2c1CCNC(=O)C1CCN(C(=O)c2ccccc2)C1 (stereo not given),113% [25 µM] (inactive),80.5% [25 µM] (inactive),95% [25 µM] (inactive),77.1% [25 µM] (inactive),86.9% [25 µM] (inactive),96.3% [25 µM] (inactive),77.1% [25 µM] (inactive),43.8% [25 µM] (inactive),–,–,81.8% [25 µM] (inactive),85.5% [25 µM] (inactive),–,90.4% [25 µM] (inactive),101% [25 µM] (inactive),97.6% [25 µM] (inactive),90.9% [25 µM] (inactive),–,91.6% [25 µM] (inactive),96.3% [25 µM] (inactive)
C[n+]1c(/C=C/c2c(O)ccc3ccccc23)ccc2ccccc21,29.4% (inactive),44.8% (inactive),32.4% (inactive),22.2% (inactive),49.1% (inactive),31.6% (inactive),35.1% (inactive),52.9% (inactive),3.79% (active),21.3% (inactive),77.3% (inactive),28.3% (inactive),50.6% (inactive),45.2% (inactive),-20.5% (active),25.2% (inactive),55.7% (inactive),10.2% (inactive),–,-36.2% (active)
COC(=O)c1nc(-c2ccccc2)oc1S(=O)(=O)N1CCN(c2cccc(Cl)c2)CC1,90% (inactive),93.4% (inactive),74.5% (inactive),62.9% (inactive),89.4% (inactive),84.8% (inactive),32.6% (inactive),111% (inactive),36.6% (inactive),–,81.9% (inactive),103% (inactive),92.9% (inactive),77.8% (inactive),69.2% (inactive),89.2% (inactive),85.7% (inactive),4.91% (active),39.3% (inactive),–
COc1ccc(-n2c(=S)sc3c(Cl)nc(C)nc32)c(OC)c1,23.2% (inactive),49.3% (inactive),27% (inactive),-36.2% (active),45.7% (inactive),56.8% (inactive),-41.8% (active),110% (inactive),22.6% (inactive),–,87% (inactive),95.6% (inactive),80.1% (inactive),-17.3% (active),-20.7% (active),78.5% (inactive),72.6% (inactive),-1.34% (active),-1.97% (active),–
NC(N)=N/N=C/c1ccc(-c2ccc(-c3cc(Cl)cc(Cl)c3)s2)cc1,103% (inactive),96.1% (inactive),-53.8% (active),72.2% (inactive),-68.8% (active),-2.94% (active),50% (inactive),73% (inactive),-9.01% (active),33.1% (inactive),90.5% (inactive),38.6% (inactive),–,-16.7% (active),-81.5% (active),-19.2% (active),80.8% (inactive),–,17.4% (inactive),2.59% (active)
C=C(C)[C@@H]1C[C@@H]2Cc3cc(F)ccc3N1O2,98.1% (inactive),85.9% (inactive),98.6% (inactive),77.4% (inactive),97% (inactive),95.4% (inactive),98% (inactive),95.2% (inactive),65.2% (inactive),97.1% (inactive),93.8% (inactive),101% (inactive),104% (inactive),108% (inactive),112% (inactive),99.6% (inactive),99% (inactive),-47.4% (active),–,–
N[C@@H]1CCN(C(=O)c2cc3cc(Cl)c(F)c(F)c3[nH]2)C1,99.4% (inactive),86.9% (inactive),90.6% (inactive),63.4% (inactive),101% (inactive),90.9% (inactive),68% (inactive),–,96% (inactive),96.3% (inactive),90.3% (inactive),96.5% (inactive),89.3% (inactive),80.7% (inactive),97.6% (inactive),103% (inactive),87.5% (inactive),102% (inactive),94.7% (inactive),88.3% (inactive)
Cc1ccc2ccccc2c1C[n+]1ccccc1,111% (inactive),58.2% (inactive),98.4% (inactive),84% (inactive),88.4% (inactive),106% (inactive),92.8% (inactive),79.3% (inactive),80.9% (inactive),91.7% (inactive),116% (inactive),91.5% (inactive),100% (inactive),101% (inactive),102% (inactive),104% (inactive),95.1% (inactive),–,–,–
O=C1Nc2ccc(Cl)cc2C12Nc1cc(Cl)ccc1S2 (stereo not given),105% (inactive),73.3% (inactive),90.1% (inactive),57.4% (inactive),111% (inactive),104% (inactive),112% (inactive),118% (inactive),44.3% (inactive),99.2% (inactive),113% (inactive),–,108% (inactive),–,72% (inactive),82.5% (inactive),144% (inactive),97.3% (inactive),38.3% (inactive),–
O=C(Nc1ccc(NCCN2CCOCC2)nc1)c1ccc([N+](=O)[O-])cc1,108% (inactive),87.2% (inactive),107% (inactive),96.2% (inactive),114% (inactive),109% (inactive),–,92.5% (inactive),107% (inactive),96.2% (inactive),105% (inactive),103% (inactive),107% (inactive),121% (inactive),114% (inactive),105% (inactive),104% (inactive),101% (inactive),118% (inactive),113% (inactive)
CCN1CCN(c2nc(NNC(=O)c3ccccc3)nc(N3CCN(C(c4ccccc4)c4ccccc4)CC3)n2)CC1,78.4% (inactive),66.6% (inactive),70.8% (inactive),30.8% (inactive),95.1% (inactive),81.1% (inactive),42.7% (inactive),–,42% (inactive),74.3% (inactive),96.2% (inactive),38.2% (inactive),–,53.1% (inactive),52.1% (inactive),79% (inactive),79.2% (inactive),39.4% (inactive),8.93% (active),-20.5% (active)
O=c1[nH]c(-c2ccccc2)nc(CN2CCCCC2)c1O,111% (inactive),112% (inactive),93.9% (inactive),95.1% (inactive),108% (inactive),106% (inactive),–,111% (inactive),97.6% (inactive),107% (inactive),110% (inactive),110% (inactive),114% (inactive),128% (inactive),110% (inactive),100% (inactive),104% (inactive),96.8% (inactive),120% (inactive),85.1% (inactive)
C=CCSc1n[nH]c(-c2cccs2)n1,3.39% (active),108% (inactive),97.2% (inactive),118% (inactive),121% (inactive),105% (inactive),–,101% (inactive),103% (inactive),102% (inactive),98.2% (inactive),107% (inactive),110% (inactive),15.8% (inactive),115% (inactive),102% (inactive),101% (inactive),94.6% (inactive),99.5% (inactive),91% (inactive)
CCOC(=O)c1cn2c3c(cc(C)cc3c1=O)C(=O)/C(=C/c1ccccc1)C2,95.5% (inactive),101% (inactive),94.2% (inactive),57.6% (inactive),75% (inactive),91.3% (inactive),–,86.9% (inactive),110% (inactive),82.1% (inactive),90% (inactive),88.1% (inactive),82.3% (inactive),93.2% (inactive),96.7% (inactive),93.9% (inactive),103% (inactive),93.5% (inactive),86.9% (inactive),–
CC(C)c1ccc2occ(C=C3C(=O)NC(=O)NC3=O)c(=O)c2c1,93.5% (inactive),117% (inactive),91.5% (inactive),86.6% (inactive),84.6% (inactive),104% (inactive),103% (inactive),–,74.8% (inactive),80.1% (inactive),123% (inactive),89.1% (inactive),109% (inactive),120% (inactive),95.6% (inactive),90.1% (inactive),–,77.8% (inactive),66.8% (inactive),73.1% (inactive)
NC(=S)N/N=C(/CCN1CCCC1)CC(C1=C(O)C2=CCCCC2OC1=O)c1ccccc1 (stereo not given),93.2% (inactive),63.3% (inactive),85.3% (inactive),64.5% (inactive),120% (inactive),89.4% (inactive),–,109% (inactive),73.9% (inactive),88.2% (inactive),96.9% (inactive),62.2% (inactive),94.3% (inactive),52.8% (inactive),21.8% (inactive),40.4% (inactive),96.7% (inactive),48.9% (inactive),64.8% (inactive),–
